In PubChem BioAssay AID1486 (The Scripps Research Institute Molecular Screening Center, 2009):
The campaign covered roughly 220,000 compounds. About 2,400 (1.1%) were called active. This is one part of a sample in which actives are shown more often than they occur. A number with no mark means an inactive call.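 Rule for the calls: active = inhibition above a per-campaign cutoff, the mean inhibition of all tested compounds plus 3 SD (cut at about 27% in these data); inactive = the rest.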

Test: growth loss in parental Ba/F3 cells – cell-based, murine pro-B, CellTiter-Glo luminescence, counter-screen for JAK2V617F inhibitor project (AID 1486);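 note: 0% = DMSO wells and 100% = JAK Inhibitor I control wells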
Conditions: Ba/F3 parental viability, CellTiter-Glo ATP luminescence; at 5.6 µM; stronger effect = higher value

| Compound | inhibition |
| --- | --- |
| CCOC(=O)CN1C(=O)N[C@@H](c2ccc(Br)cc2)C(C(C)=O)=C1C | 3.53% |
| CCNC(=O)c1sccc1-n1cccc1 | 2.59% |
| CCOC(=O)C1CCN(c2ncnc3c2oc2ccc(Br)cc23)CC1 | 6.89% |
| CCOc1ccc(OCc2cccc(C(=O)N(CC)CC)c2)cc1 | 1.21% |
| CCN1/C(=C/c2ccc3ccc(C)cc3[n+]2CC)Sc2ccccc21 | 87.6% (active) |
| COCCOC(=O)C1=C(C)NC(=O)CC1c1cc2c(cc1Br)OCO2 (configuration not stated) | 3.68% |
| O=C(CN1CCCCC1)Nc1ccccc1Cl | 5.49% |
| CS(=O)(=O)N1CCN(C(=O)Cc2ccccc2)CC1 | -0.7% |
| COC(=O)COc1cccc2c(=O)n(CC(=O)NCc3ccccc3)ccc12 | 44.3% (active) |
| Cc1ccnc(NC(=O)c2ccc(NC(=O)c3ccco3)cc2)c1 | -0.11% |
| Cc1ccc(C2NC(C(=O)O)CS2)cc1 (configuration not stated) | 4.83% |
| CC(C)(C)SCCNC(=O)c1cccc([N+](=O)[O-])c1 | 5.58% |
| c1ccc(Cc2cc[n+](Cc3ccccc3)cc2)cc1 | 71.7% (active) |
| CCOC(=O)c1ccc(NC(=S)N2CCCC2)cc1 | 0.86% |
| CC(=O)c1cc(-c2ccccc2)n(CCC(=O)NC2CCCCCC2)c1C | 1.01% |
| Cc1cc(C)n(-c2nc(C(F)(F)F)nc3ccccc23)n1 | 7.14% |
| Nc1scc[n+]1Cc1cccc2cccnc12 | -7.17% |
| COC(=O)C1=C(NC(=O)C(C)(C)C)CCS1 | -0.46% |
| O=S(=O)(c1ccc(Br)cc1)n1ccc2ccccc21 | 36.7% (active) |
| COc1ccc(C(=O)Nc2ccc(F)cc2F)cc1 | -0.96% |
| COc1ccc(C(=O)C2CCCN(C(=O)c3cnsn3)C2)c(C)c1 (configuration not stated) | -0.94% |

| Compound | inhibition |
| --- | --- |
| CCn1c(SCC(=O)Nc2sc(C)c(C)c2C#N)nnc1C1CC1 | -1.4% |
| Nc1nc(Sc2ncccc2[N+](=O)[O-])n[nH]1 | -0.31% |
| C[C@@H]1C[C@@H]2O[C@H]2/C=C\C=C\C(=O)Cc2c(Cl)c(O)cc(O)c2C(=O)O1 | 104% (active) |
| COc1ccc(Cn2c(=O)cc(C)[nH]c2=S)cc1 | 9.89% |
| Cc1ccc(OCC(=O)Nc2ccc(S(=O)(=O)Nc3ccccn3)cc2)cc1 | 0.56% |
| CSC1=NCCN1C(=O)Cc1cccc2ccccc12 | 2.66% |
| Cc1ncoc1C(=O)N1CCCC(C(=O)c2ccc3c4c(cccc24)CC3)C1 (configuration not stated) | 5.56% |
| CC1Cc2ccccc2N1CC(=O)Nc1ccc2c(c1)OC(F)(F)O2 (configuration not stated) | 4.14% |
| Oc1ccc2ccccc2c1C=Nc1ccccc1 | 3.24% |
| O=C(O)CCC(=O)Nc1nc2ccc([N+](=O)[O-])cc2s1 | 3.87% |
| Cc1ccc(/C=N/NC(=O)CN2CCN(Cc3ccccc3)CC2)s1 | 0.65% |
| CC(C)CC(=O)N1CCC(O)(CS(=O)(=O)Cc2ccccc2)CC1 | 50.5% (active) |
| CC1CCN(C(=O)c2ccc(S(=O)(=O)Cc3cc(F)ccc3F)c([N+](=O)[O-])c2)CC1 | 2.51% |
| O=C(NNC(=O)c1cnccc1C(F)(F)F)c1ccc(Cl)cc1 | -1.83% |
| CSCCNCc1cn(-c2ccc(F)cc2F)nc1-c1ccccc1C | 5.07% |
| COC(=O)COc1cccc2c(=O)n(CC(=O)NCCc3ccc(OC)c(OC)c3)ccc12 | -0.48% |
| CCCC(=O)Nc1nc2ccc(NC(=O)c3c(F)c(F)c(OC)c(F)c3F)cc2s1 | 83.3% (active) |
| CCCOc1ccc(NC(=O)C2OC3OC(C)(C)OC3C3OC(C)(C)OC23)cc1 (configuration not stated) | 4.19% |
| Cc1cc(OCCN2CCCC2)cc(C(C)C)c1 | 93.8% (active) |
| CCc1ccc(Oc2nc([N+](=O)[O-])nn2C)cc1 | -0.05% |
| c1ccc(-n2ncc3c2ncn2c(C4CCCCC4)nnc32)cc1 | 97.5% (active) |

| Compound | inhibition |
| --- | --- |
| O=C(COC(=O)c1cc(=O)[nH]c2ccccc12)Nc1nc(-c2cccc(Br)c2)cs1 | 3.32% |
| CSc1ccc(C#N)cc1NC(=O)c1ccc(Cl)cc1 | 1.1% |
| O=C(Cn1cnc2ccccc21)N/N=C/c1ccco1 | 1.87% |
| CCOC(=O)C1=C(C)NC(=S)NC1c1cccs1 (configuration not stated) | 3.93% |
| CC(=O)Nc1cccc(OCC(=O)/C=C2\N(C)c3ccccc3C2(C)C)c1 | 44.2% (active) |
| Cc1cc2c(cc1C)[n+](C)cn2CC(O)COCC1CC=CCC1 (configuration not stated) | 77.5% (active) |
| Cc1nn(-c2ccccc2)c(-n2cccc2)c1C(=O)O | 7.83% |
| Cc1ccc(CNC(=O)C2CC(c3ccccc3[N+](=O)[O-])=NO2)o1 (configuration not stated) | 0.33% |
| CCOc1ccc(N2C(=O)CN(c3cccc4ccccc34)C2=S)cc1 | 80.4% (active) |
| NS(=O)(=O)c1ccc(CNC(=O)c2cnccn2)cc1 | -6.36% |
| CS(=O)(=O)Nc1cccc(-c2cn3ccccc3n2)c1 | 7.16% |
| CCCCNC(=O)OCCSCCS(=O)(=O)c1ccc(Cl)cc1 | -2.09% |
| O=C(Nc1ccc(CSc2ccccc2)cc1)c1ccc(CN2CCOCC2)cc1 | 6.68% |
| CCCCCCn1c(CN2CCCCC2)nc2c1c(=O)n(C)c(=O)n2C | 2.14% |
| O=C(Nc1cccc(S(=O)(=O)NC2=NCCC2)c1)C1CCCCC1 | -1.01% |
| CCOC(=O)C1=C(CC)OC(N)=C(C#N)C1c1ccc(F)cc1F (configuration not stated) | 0.94% |
| COC(=O)C(C)Sc1nc2c(c(=O)n(C)c(=O)n2C)n1Cc1cccc(C)c1 (configuration not stated) | 4% |
| CCOc1ccccc1Oc1cn[nH]c1-c1ccc(OC)cc1O | 94.7% (active) |
| Cc1cc(N2CCOCC2)nc2ccc(NC(=S)N3CCN(Cc4ccccc4)CC3)cc12 | 5.21% |
| COc1ccc(S(=O)(=O)NCC2CCCN(C(=O)c3occc3C)C2)cc1 (configuration not stated) | 7.62% |
